Among all 310,000 compounds or so, about 17,000 (5.5%) were called active. Inconclusive results (about 11%) are left out. Calls follow the shape of the dose curve; as a rule, active = well fitted inhibition curve with a large enough effect; inconclusive = small, poorly fitted or top-dose-only effect, or effect the other way; inactive = no such curve, though single readings can be large or run the other way. The entries come from a sample that favours actives as a whole. Entries that show only a call come without a potency.
Molecular target: Nuclear receptor ROR-gamma (Mus musculus) (UniProt P51450)
Sequence (P51450 whole entry, looked up): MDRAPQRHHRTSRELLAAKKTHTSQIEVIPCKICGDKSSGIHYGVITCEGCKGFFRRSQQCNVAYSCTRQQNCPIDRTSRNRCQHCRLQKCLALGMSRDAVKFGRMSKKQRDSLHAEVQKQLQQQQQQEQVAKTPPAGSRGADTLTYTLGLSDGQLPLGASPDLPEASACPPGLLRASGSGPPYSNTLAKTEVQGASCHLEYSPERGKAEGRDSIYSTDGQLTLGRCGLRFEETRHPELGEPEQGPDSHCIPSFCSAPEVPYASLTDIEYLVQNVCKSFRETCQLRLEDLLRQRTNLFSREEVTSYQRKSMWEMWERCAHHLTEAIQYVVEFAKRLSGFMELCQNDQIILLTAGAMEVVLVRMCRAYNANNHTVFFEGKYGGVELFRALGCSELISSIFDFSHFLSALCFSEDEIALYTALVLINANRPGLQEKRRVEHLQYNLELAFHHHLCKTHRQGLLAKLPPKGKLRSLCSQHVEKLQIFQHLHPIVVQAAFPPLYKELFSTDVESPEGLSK
Assay: qHTS for inhibitors of ROR gamma transcriptional activity; also: nearly all actives have a fitted effect of over 60% in size
Details: Drosophila S2 Gal4-RORgamma UAS-luciferase reporter, 20 h; series mostly up to 53.6 µM
Outline: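 A Gal4/UAS one-hybrid system in insect cells: metallothionein-promoter Gal4–ROR gamma fusion plus Photinus luciferase reporter. Copper sulfate 700 uM final, 20 hr ambient incubation, luminescent detection after 10 min with reagent.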
Potency is read from the fitted curve at half-maximal effect.

Structure (SMILES) | Potency | activity change, negative = inhibition
O=C(Nc1cccc(Br)c1)c1ccc2snnc2c1 | inactive | 
COc1ccc(C2(C)NC(=O)N(CC(=O)c3ccc4c(c3)OCO4)C2=O)cc1 (stereo not given) | inactive | 
C=CCOc1ccc(/C=C2/C(=O)ON=C2C)cc1OCC | inactive | 
CC(=O)Nc1ccc(NC(=O)CCCNC(=O)c2ccc(Cl)cc2)cc1 | inactive | 
Cc1ccc(N=C2NC(=O)/C(=C/C=C/c3ccco3)S2)cc1C | inactive | 
Nc1ccc(-c2sc(N)nc2-c2ccccc2)cc1 | inactive | 
CCOc1cc(C2/C(=C(/O)c3ccc(S(=O)(=O)N4CCCCC4)cc3)C(=O)C(=O)N2CCOC)ccc1O (stereo not given) | inactive | 
Cc1ccc(-n2[nH]c(C)c(/C=N/NC(=O)c3cccc([N+](=O)[O-])c3)c2=O)cc1C | 1.12 µM (active) | 
Cc1ccc2nc(NCCCNC(=O)c3cnccn3)c(C#N)cc2c1 | inactive | 
Cc1cccc(C(=O)NC(=S)N(C)C2CCCCC2)c1 | 1.78 µM (active) | 
COC(=O)Cn1cc(/C=C/[N+](=O)[O-])c2ccccc21 | 10 µM (active) | 
Cn1c2c(c(=O)n(C)c1=O)CN(Cc1ccco1)CN2 | inactive | 
O=C(C1CCCO1)N1CCN(C(=S)Nc2cccc(Cl)c2)CC1 (stereo not given) | inactive | 
Cc1ccc(C(=O)NCCNC(=O)c2ccccc2)cc1 | inactive | 
COc1ccccc1C(=O)Nc1cccc(C(=O)N2CCOCC2)c1 | inactive | 
COC(=O)c1ccc(N2CCOCC2)c(NC(=O)c2ccc3c(c2)OCCO3)c1 | inactive | 
Cn1c(=O)c2c(nc(NCCc3ccccc3)n2Cc2ccccc2)n(C)c1=O | 11.2 µM (active) | 
Cc1cc(C2=NNC(=Nc3ccc(S(=O)(=O)N4CCOCC4)cc3)SC2)c(C)n1CC1CCCO1 (stereo not given) | inactive | 
CCn1nnnc1SCC(=O)Nc1ccc(N(C)C)cc1 | inactive | 
O=C(/C=C/c1ccccc1)c1ccccc1O | inactive | 
O=C(NCc1ccc(Cl)cc1)NCc1ccc(Cl)cc1 | inactive | 
O=S(=O)(Cc1nnnn1-c1ccccc1)c1ccccc1 | inactive | 
O=C(COc1ccc(Cl)cc1)NCCS(=O)(=O)N1CCN(c2ccc(F)cc2)CC1 | inactive | 
O=C(NC1CCCCC1)c1cc([N+](=O)[O-])ccc1N1CCOCC1 | inactive | 
Cc1ccc(-c2ccc(/C=N/NC(=O)CN3CCOCC3)o2)cc1[N+](=O)[O-] | inactive | 
O=C(CN1CCC(O)(c2cccc(C(F)(F)F)c2)CC1)NCCc1ccccc1 | inactive | 
CCC(C)(C)n1nnnc1C(c1ccccc1OC)N1CCSCC1 (stereo not given) | inactive | 

Structure (SMILES) | Potency | activity change, negative = inhibition
CCCc1nnc(NC(=O)CCC(=O)N2CCN(S(=O)(=O)c3ccc(OC)cc3)CC2)s1 | inactive | 
COc1ccc(Nc2cc(C)nc(-n3nc(C)cc3C)n2)cc1 | 0.501 µM (active) | 
CCOC(=O)CNc1nc(Cl)nc(Nc2ccc(OC)cc2OC)n1 | inactive | 
CCC(C(=O)NCc1cccnc1)n1nc(C)c2sc3ccccc3c2c1=O (stereo not given) | inactive | 
Cc1[nH]n(-c2cccc(Cl)c2)c(=O)c1-c1ccc(Cl)cc1 | inactive | 
CC(CN1CCOCC1)OC(=O)c1ccc(Cl)cc1Cl (stereo not given) | inactive | 
Cc1cc(C)c(S(=O)(=O)Nc2c(C)n(C)n(-c3ccccc3)c2=O)cc1[N+](=O)[O-] | inactive | 
Cc1ccc(S(=O)(=O)N2CCOCC2)cc1C(=O)NCc1ccc(F)cc1 | inactive | 
CC(=O)C1=C(O)C(=O)N(c2ccc(Br)cc2)C1c1ccc([N+](=O)[O-])cc1 (stereo not given) | inactive | 
CCOC(=O)Cn1c(SC)nc2sc3c(c2c1=O)CC(C)(C)OC3 | inactive | 
CCOC(=O)C1(Cc2ccccc2C)CCCN(C(=O)CN2C(=O)CSC2=O)C1 (stereo not given) | inactive | 
Cc1ccc(NC(=O)NNC(=O)c2sccc2-n2cccc2)cc1 | inactive | 
C=CCNC(=S)N/N=C/c1ccc(C)s1 | inactive | 
O=C(Nc1cc2ccccc2oc1=O)C1CCCCC1 | inactive | 
COc1ccccc1/C=C/C=N/NC(=O)CN1CCN(Cc2ccccc2)CC1 | inactive | 
CC(C)CC(CCc1ccccc1)OS(N)(=O)=O (stereo not given) | inactive | 
COc1cc(OC)cc(C(=O)Nc2ccc(-c3nc4ccccc4o3)c(O)c2)c1 | 11.2 µM (active) | 
Cc1cccc(Br)c1 | inactive | 
CNC(=O)NC(=O)CSc1nnc(-c2ccc(F)cc2)n1CC1CCCO1 (stereo not given) | inactive | 
COC(=O)c1ccccc1NC(=O)CSc1n[nH]c(-c2ccncc2)n1 | inactive | 
CN(C(=O)CCNC(=O)Cn1ccc2ccccc2c1=O)c1ccc(Br)cc1 | inactive | 
CCC(C)c1ccccc1NC(=O)CN(C)CC(=O)Nc1ccccc1SC (stereo not given) | 15.8 µM (active) | 
COc1ccc(C(=O)N2CCCC(C(=O)c3ccccc3OC)C2)cc1OC (stereo not given) | inactive | 
C=CCN1C(=NC(=O)COc2ccccc2)SC2CS(=O)(=O)CC21 (stereo not given) | inactive | 
C=CCn1c(SCC(=O)NC)nnc1C12CC3CC(CC(C3)C1)C2 | inactive | 
Cc1cc(=O)oc(C)c1C(=O)N1CCCCC1 | inactive | 
Nn1cnnc1N/N=C/c1cc([N+](=O)[O-])c(Cl)cc1Cl | 11.2 µM (active) | 

Structure (SMILES) | Potency | activity change, negative = inhibition
CC(=O)NC(C)c1nc2ccccc2n1Cc1ccccc1F (stereo not given) | inactive | 
O=C(NC(=S)Nc1ccccc1N1CCCCC1)c1ccc(F)cc1 | 3.98 µM (active) | 
COc1ccc(Cn2c(=S)[nH]c3cc(C(=O)N4CCCCC4)ccc3c2=O)cc1 | 8.91 µM (active) | 
CCCN1CCn2c3c(c4cc(Br)ccc42)CCCC31 (stereo not given) | inactive | 
Cc1ccc(S(=O)(=O)NCc2ccc(C(=O)NC3CCC(C)CC3)cc2)cc1 (stereo not given) | inactive | 
COc1ccc(S(=O)(=O)NCCCCOc2ccc(Cl)cc2)cc1 | inactive | 
CCn1c(SCc2cccc(C(=O)O)c2)nnc1-c1ccc(Cl)cc1 | inactive | 
OC1CSc2nc3ccccc3n2C1 (stereo not given) | inactive | 
CCOc1ccc(-c2noc(CCC(=O)NC3CCCC3)n2)cc1OC | inactive | 
COc1cc(/C=N/NC(=O)c2cc(C)n(-c3ccc(F)cc3)c2C)cc(OC)c1O | inactive | 
CCOC(=O)c1cccc(NC(=O)CCc2nnc3ccc(N4CCOCC4)nn23)c1 | inactive | 
Cc1cc(NS(=O)(=O)c2ccc(NC(=O)c3cccnc3)cc2)nc(C)n1 | inactive | 
CC1=NN(C(N)=S)C(=O)C1N=Nc1cc(Cl)ccc1Cl (stereo not given) | 1.41 µM (active) | 
O=C(Nc1ccc(S(=O)(=O)Nc2ccccn2)cc1)c1ccccc1 | inactive | 
Cc1ccc(NC(=O)c2cc(-c3ccc(C)o3)nc3ccccc23)nc1 |  | -10.5% [at 0.365 µM] (inactive)
N#Cc1ccccc1S(=O)(=O)N1CCN(C(=O)c2cc(-c3ccccc3)nn2-c2ccccc2)CC1 | inactive | 
CCOc1ccc(C(C(=O)NC2CCCC2)N(C(=O)c2snc(C(N)=O)c2N)C2CCCC2)cc1 (stereo not given) | inactive | 
O=C(c1n[nH]c2c1CCC2)N1CCCC(Nc2cccc(F)c2)C1 (stereo not given) | inactive | 
COc1ccc(-c2[nH]ncc2/C=N/NC(=O)c2cc(Br)ccc2O)c(OC)c1 | 2.24 µM (active) | 
CCCC(=O)N(CCN1CCOCC1)c1nc2ccc(OCC)cc2s1 | inactive | 
COc1cccc2c(N/N=C/c3ccco3)cc(C)nc12 | inactive | 
COc1ccc(CC(=O)N2N=C(C)CC2(O)C(F)(F)F)cc1 (stereo not given) | 7.94 µM (active) | 
Cc1ccnc(NC(=O)c2ccco2)n1 | inactive | 
CCOc1cc(N2CCOCC2)c(OCC)cc1NC(=O)COc1cccc2cccnc12 | inactive | 
CC(C)(C)c1nnc(N/N=C/c2ccc(O)cc2)n(N)c1=O | 1.26 µM (active) | 
O=C(O)C[C@@H]1NC(=O)[C@H](Cc2ccccc2)NC1=O | inactive | 
COC(=O)c1cc(Cl)c(NC(=O)c2ccco2)cc1OC | inactive | 

Structure (SMILES) | Potency | activity change, negative = inhibition
COc1ccc(OCC(=O)NCCS(=O)(=O)N2CCN(c3ccc(F)cc3)CC2)cc1 | inactive | 
CCOC(=O)C1CCN(C(=O)COc2cccc3ccccc23)CC1 | inactive | 
CC(=O)Nc1ccc(/C=N/Nc2ccc(C(=O)c3c(C)cc4ccccn34)cc2[N+](=O)[O-])cc1 | inactive | 
COC(=O)C1CCN(C(=O)c2ccc3oc(Cc4ccc(Cl)cc4)nc3c2)CC1 | inactive | 
C=CCn1c(SCC(=O)NC23CC4CC(CC(C4)C2)C3)nc(O)cc1=O | inactive | 
COc1cccc(NC(=O)COc2cc(C)cc3oc(=O)cc(C)c23)c1 | inactive | 
COC(=O)C(NC(C)=O)(Nc1nc2c(s1)CCCC2)C(F)(F)F (stereo not given) | inactive | 
CC(C)Cn1c(=O)c2ccccc2n2c(CCC(=O)NCc3ccccn3)nnc12 | inactive | 
COc1ccc(NC(=O)COc2ccc(C(=O)c3ccc(F)cc3)cc2)cc1S(N)(=O)=O | inactive | 
Cc1cccc(NC(=S)Nc2ccc(Br)cc2)c1 | 7.08 µM (active) | 
Cc1ccccc1CNC(=O)CCC(=O)N1Cc2ccccc2Oc2ncccc21 | inactive | 
COc1cc(C(=O)NCc2nnc(SCC(=O)Nc3nc4ccc(C)cc4s3)o2)cc(OC)c1OC | 2.51 µM (active) | 
CC1=C(C(N)=O)C(c2ccc3c(c2)OCO3)n2nc(-c3cccc(C)c3)nc2N1 (stereo not given) | 5.62 µM (active) | 
Cc1cc2[nH]ncc2cc1NC(=S)NC(=O)c1ccccc1 | inactive | 
O=C(CN1CCCCCC1)Nc1ccc(S(=O)(=O)N2CCCCC2)cc1 | inactive | 
CCOCC(=O)Nc1cc(OC)c(Cl)cc1OC | inactive | 
COc1ccc(C)cc1Nc1n[n+](-c2ccccc2)c(-c2cccc(Cl)c2Cl)s1 | 6.31 µM (active) | 
CC1(C(=O)O)CCC(C(=O)Nc2ccc(Cl)c(Cl)c2)C1(C)C (stereo not given) | inactive | 
COc1cccc(NC(=O)C2CCCN(c3ncnc4c3nc3n4CCCCC3)C2)c1 (stereo not given) | inactive | 
COc1ccc2c(c1)C(NS(=O)(=O)OCC(Cl)(Cl)Cl)CCC2 (stereo not given) | inactive | 
COc1cccc(C(=O)Nc2ccc(N3CCN(C(=O)c4ccco4)CC3)cc2)c1 | inactive | 
O=C(CN(Cc1ccccc1)C(=O)CCC(=O)Nc1ccccn1)NCCc1ccccc1 | inactive | 
Cc1ccc(OCC(=O)NCCCNC(=O)c2ccco2)cc1C | inactive | 
O=C(COc1ccc(-n2cnnn2)cc1)Nc1ccccc1Cl | inactive | 

Reference: PubChem BioAssay AID2551 (National Center for Advancing Translational Sciences (NCATS), 2010)
